Screening data from PubChem.
POLB inh: qHTS Assay for Inhibitors of DNA Polymerase Beta; Pol beta primer extension/strand displacement, fluorescence kinetic; Potency, µM (titrated, usually from 114 µM), inactives show at the top dose activity change, negative = inhibition, most hits filed as inhibitors; AID 485314, 2010; hit rate 1.3% among 340,000; note: potency is the fitted concentration of half-maximal effect; % is set by controls: 0 for no effect and ±100 for the full control effect
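Pol beta (10 nM) and compounds were preincubated 15 min at room temperature, then 50 nM substrate (final) started primer extension/strand displacement. Reads were taken at 0 and 10 min; concentration-response data were fitted to a four-parameter Hill equation.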
POLI inh: qHTS for Inhibitors of Polymerase Iota; hit rate 1% among 390,000; Pol iota fluorescent replication assay, 10 min; AID 588590, 2011; DNA polymerase iota (Homo sapiens), Q9UNA4; Potency, µM (doses to about 115 µM), without a hit: at the highest dose activity, negative = inhibition, most hits filed as inhibitors; note: potency is the fitted concentration of half-maximal effect
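Fluorescent replication assay read twice, at 0 min and 10 min after adding 50 nM (final) substrate. Enzyme (10 nM) and compounds were first incubated 15 min at room temperature; enzyme-free buffer wells were negative controls.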
POLH inh: qHTS for Inhibitors of Polymerase Eta | DNA polymerase eta (Homo sapiens), Q9Y253 | recombinant Pol eta, fluorescent DNA replication assay | Potency, µM (highest dose often 114 µM), without a hit: top-dose activity change, negative = inhibition, actives largely listed as inhibitors | hit rate 1.2% among 390,000 | AID 588591, 2011; note: potency is the fitted concentration of half-maximal effect; % is set by controls: 0 for no effect and ±100 for the full control effect
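Fluorescent replication assay: 50 nM final substrate added after a 15 min room-temperature compound preincubation with 10 nM enzyme. Signal taken at 0 min and again at 10 min.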
PI4K2A inh: qHTS for small molecular inhibitors of PI4K2A; Phosphatidylinositol 4-kinase type 2-alpha (Homo sapiens), Q9BTU6; purified PI4K2A, ADP-Glo luminescence, 1 h; active compounds read low; hit rate 0.13% among 420,000; activity change, negative = inhibition, % at 76.9 µM; in the data active = activity change below about -50%; inconclusive = mostly about -30% to -49%;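 note: -100% = wells without enzyme as full effect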
Target sequence (Q9BTU6 whole entry, looked up): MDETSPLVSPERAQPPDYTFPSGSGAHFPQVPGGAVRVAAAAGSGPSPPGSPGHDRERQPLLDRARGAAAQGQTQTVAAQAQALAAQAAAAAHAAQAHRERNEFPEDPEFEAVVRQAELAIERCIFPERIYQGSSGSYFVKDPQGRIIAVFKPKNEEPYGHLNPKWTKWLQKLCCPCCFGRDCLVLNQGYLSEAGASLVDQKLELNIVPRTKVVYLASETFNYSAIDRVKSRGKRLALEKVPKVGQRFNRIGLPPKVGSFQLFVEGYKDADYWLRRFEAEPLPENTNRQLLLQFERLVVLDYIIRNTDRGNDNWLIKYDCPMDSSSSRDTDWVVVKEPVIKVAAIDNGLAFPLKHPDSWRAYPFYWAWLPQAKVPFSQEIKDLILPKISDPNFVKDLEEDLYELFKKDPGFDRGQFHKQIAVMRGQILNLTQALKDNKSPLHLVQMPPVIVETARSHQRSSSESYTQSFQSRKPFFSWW
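In this quantitative HTS, ADP production by PI4K2A was quantified luminescently after 1 h at ambient temperature; 100 microM adenosine served as plate-quality control.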
PI5P4Ka inh: qHTS for Inhibitors of phosphatidylinositol 5-phosphate 4-kinase (PI5P4K) | AID 652105, 2013 | Phosphatidylinositol 5-phosphate 4-kinase type-2 alpha (Homo sapiens), P48426 | hit rate 1.2% among 330,000 | PI5P4Kalpha enzyme, ADP-Glo luminescence, 60 min; active compounds read low | max response, %; active = max response of -50% or lower; inconclusive = between -30% and -50%; inactive = -30% or higher; note: value at the top dose of about 77 µM; % is set by controls: 0 for no effect and ±100 for the full control effect
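Enzyme plus substrate dispensed, test compounds pinned in, then ATP (5 microM final) added. After 60 min at RT, ADP-Glo reagent 1 for 45 min and reagent 2 for 30 min preceded luminescence imaging.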
Pol kappa inh: qHTS for Inhibitors of Polymerase Kappa. purified Pol kappa, fluorescent DNA synthesis assay, 10 min. hit rate 0.53% among 400,000. Potency, µM (doses to about 107 µM), without a hit: at the top dose activity, negative = inhibition, hits mostly inhibitors. DNA polymerase kappa (Homo sapiens), Q9UBT6; note: potency is the fitted concentration of half-maximal effect; % is set by controls: 0 for no effect and ±100 for the full control effect
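Here, compound and 10 nM enzyme are combined for 15 min at room temperature; adding 50 nM substrate (final) starts DNA synthesis, tracked by fluorescence at 0 and 10 min against buffer-only wells.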
The depositor's hits bear a star; ? = inconclusive; / = no result shown; [ ] = remark or other dose. Sampled rows, rich in hits. Any-hit rate of the full collection: about 2.8%. Unless noted, calls come from the whole dose curve; as a rule, active = well fitted inhibition curve with a large enough effect; inconclusive = small, poorly fitted or top-dose-only effect, or another doubt; inactive = no such curve, though single readings can be large or run the other way.

SMILES | POLB inh | POLI inh | POLH inh | PI4K2A inh | PI5P4Ka inh | Pol kappa inh
CCOc1ccc(NS(=O)(=O)c2ccc3[nH]cc(C(=O)NC4CCCC4)c(=O)c3c2)cc1 | ? | ? | -5% | 0 | / | -33%
c1ccc(CCNc2ccnc3cc4ccccc4cc23)cc1 | 22µM* | 81% | -21% | 6 | 4 | -14%
COc1cc2nc(N3CCOCC3)nc(NC(C)C)c2cc1OC | / | -6% | / | / | / | -5%
COc1cc2nc(NC3CCN(Cc4ccccc4)CC3)nc(N3CCCN(C)CC3)c2cc1OC | / | 6% | / | / | / | 1%
CN1CCN(c2ccccc2NC(=O)c2ccc(N3CCCCC3)c([N+](=O)[O-])c2)CC1 | 4% | -17% | -13% | 4 | -6 | -23%
CC(C)Oc1ccc(CCC(=O)N/N=C/c2ccc3c(c2)OCO3)cc1 | 0% | 25% | -16% | 3 | 2 | 4%
CCn1c(NN)nc2sc3c(c2c1=O)CCC3 | -22% | -31% | ? | -5 | -59* | -3%
COc1ccc(CNc2ncnc3c2[nH]c2cc(OC)c(OC)cc23)cc1 | 6.3µM* | ? | ? | 3 | -1 | -38%
C[C@@H]1C(=O)N2N=Cc3ccccc3[C@H]2N2N=Cc3ccccc3[C@@H]12 | / | / | / | 0 | / | /
COc1ccccc1/C=C1\SC(=S)N(NS(=O)(=O)c2ccc(C)cc2)C1=O | ? | ? | 89µM* | -11 | ? | -7%
Cc1ccc(S(=O)(=O)c2cnc(SCC(=O)Nc3ccc4c(c3)OCCO4)[nH]c2=O)cc1C | 11% | 6% | -11% | -1 | / | -9%
COc1cc2c(NC3CCN(C)CC3)nc(N3CCCN(C)CC3)nc2cc1OCCOCCN(C)C | / | ? | / | / | / | -16%
C[C@H]1[C@@H](C(=O)N2CCCC2)CC(=O)/C(=N/OCc2ccccc2)C[C@@H]1c1ccccc1 | / | / | / | -3 | / | /
CCCc1nc2c(C)cc(Br)cn2c1Cc1cccc(F)c1 | / | / | / | -4 | 0 | /
O=C(O)/C(=C\c1ccc(-c2ccccc2[N+](=O)[O-])o1)c1ccccc1 | -10% | -3% | 8% | 4 | -3 | 3%
CC(NC(=O)COC(=O)c1cn(-c2ccccc2)nc1-c1cccs1)c1ccccc1 (stereo not drawn) | -9% | ? | 79µM* | -14 | / | -17%
CC(=O)c1ccc(N2CCN(S(=O)(=O)c3ccc4c(c3)CC(=O)N4)CC2)cc1 | 43% | 47% | -1% | 0 | -14 | -21%
N#Cc1c(-c2ccc(Cl)cc2)cc(-c2cccs2)nc1SCC(=O)O | ? | 18µM* | -17% | -2 | ? | ?
O=C(COc1ccc2c3c(c(=O)oc2c1)CCC3)Nc1ccc(CCO)cc1 | ? | ? | 50µM* | -3 | 0 | -3%
NC(=O)CN1CCN(C(=O)NC2CCCCC2)CC1 | 32µM* | 12% | -9% | -24 | 3 | 22%
CCC1Nc2ncnc(N3CCCCC3)c2N(Cc2ccccc2)C1=O (stereo not drawn) | / | ? | 89µM* | 4 | -3 | 2%
COc1ccc(CNC(=O)c2cnn(-c3ccc(C)cc3)c2-n2cccc2)cc1OC | 10% | -9% | -15% | -2 | / | -17%[60.1 µM]
Cc1ccc(Cl)cc1N1CCN(C(=O)Cn2cnc3nc4c(cc3c2=O)CCCC4)CC1 | 4% | 11% | -15% | -2 | / | -2%[60.1 µM]
O=C(NNc1nc(-c2ccc(F)cc2)cs1)c1ccccc1 | 0% | 61% | -20% | 7 | -53* | -6%
CC[C@H](C)/C=C/C1=CC2=C(Cl)C(=O)[C@@]3(C)OC(=O)C(C(=O)[C@H](C)[C@@H](C)O)=C3C2=CO1 | / | ? | 18µM* | ? | -81* | ?
SMILES | POLB inh | POLI inh | POLH inh | PI4K2A inh | PI5P4Ka inh | Pol kappa inh
COCCSc1ccccc1C(=O)Nc1ccc(Cl)cc1 | 0% | 10µM* | -7% | -4 | -25 | -1%
Cc1c(CC(=O)O)c(=O)oc2c(C)c3occ(-c4ccc(F)cc4)c3cc12 | 50µM* | -12% | 0% | -4 | -15 | 7%
CC(NC(=O)OC(C)(C)C)C(=O)Oc1cc2oc(=O)cc(-c3ccccc3)c2cc1Cl (stereo not drawn) | -21% | -8% | 0% | 0 | -69* | -4%
O=C(O)CSc1nnc(SCc2cccc3ccccc23)s1 | 89µM* | 6% | -16% | 1 | / | -5%
COc1ccc(-n2ncc(C(=O)NCCCN3CCCCC3)c2C2CCN(C(=O)OC(C)(C)C)CC2)cc1 | 3% | 19% | -5% | 1 | / | 2%
COc1ccccc1Nc1n[nH]c(=S)s1 | 31% | 37% | -27% | -1 | -78* | 3%
Cc1ccc(C(=O)CSc2nccn2-c2ccccc2)cc1 | 56µM* | -6% | -16% | 2 | 5 | -7%
Cc1c(C(=O)NC(C)C)oc2c1-c1[nH]ncc1CC2 | 42% | 25µM* | 10% | -8 | -3 | 2%
O=C(Nc1ccccc1C(F)(F)F)OCCN1C(=O)CCC12CCC(c1ccccc1)CC2 (stereo not drawn) | / | / | / | -1 | / | /
CCOc1ccc(NC(=O)CN(C)S(=O)(=O)c2ccc3c(c2)c(=O)n(C)c(=O)n3C)cc1 | 32% | -9% | -4% | -5 | / | -7%
CCc1ccc2nc(N(Cc3cccnc3)C(C)=O)sc2c1 | 5% | 19% | -24% | 1 | / | 0%[60.1 µM]
CS(=O)(=O)c1ccc(C(=O)OCC(=O)Nc2cccnc2Cl)cc1[N+](=O)[O-] | / | ? | 89µM* | -1 | 0 | 9%
COc1ccc(/C=N/NC(=O)CCC(=O)Nc2ccccc2)cc1OC | ? | ? | -2% | -1 | 3 | -30%
CN1CCN(C2=C(Cl)C(=O)C(c3cnc(N4CCCCC4)s3)=C(Cl)C2=O)CC1 | -22% | ? | ? | -17 | -89* | -23%
Cc1ccc(CNC(=O)CC(C)CC2=NS(=O)(=O)c3ccccc3N2)cc1 (stereo not drawn) | 31% | 17% | -1% | 2 | / | 1%[60.1 µM]
O=[N+]([O-])c1cc(/C=N\Nc2nccs2)ccc1O | 4µM* | / | / | / | / | /
C=C1Nc2ccccc2C(=O)N1c1ccc(C(=O)N2CCN(C(=O)c3ccco3)CC2)cc1 | / | 25% | / | / | / | 3%
CCC(C(=O)OCCN1CCOC(c2ccccc2)C1C)c1ccccc1 (stereo not drawn) | / | / | / | 4 | / | /
C=CC1=C(C)C2=Cc3c(C=C)c(C)c4[n]3[Sn+2][n]3c(c(C)c(CCC(=O)O)c3=CC3=NC(=C4)C(C)=C3CCC(=O)O)=CC1=N2 | / | / | / | / | / | 13µM*
Nc1nc(SCC(=O)Nc2ccc(OC(F)(F)F)cc2)[nH]c(=O)c1NC(=O)c1ccc(Br)o1 | 40µM* | -11% | ? | -1 | 1 | -33%
O=C(NCc1cccs1)C1CCCN(S(=O)(=O)c2ccccc2)C1 (stereo not drawn) | / | / | / | 4 | / | /
O=C(c1ccc(Cl)c(S(=O)(=O)Nc2ccccc2C(=O)N2CCc3ccccc3C2)c1)N1CCc2ccccc2C1 | 13% | 32% | 40µM* | -3 | 3 | -33%
